Reference: PubChem BioAssay (Tox21)
Values without a mark were called inactive. Records with an inconclusive call do not appear. Entries that show only a call come without a potency. Activity calls are given as the source filed them. Unless noted, calls come from the whole dose curve.

How the values were obtained:
[1] = Nuclear factor erythroid 2-related factor 2/antioxidant responsive element (Nrf2/ARE) small molecule agonists: qHTS cell viability counter screen in human keratinocytes (AID 1919968; active = well fitted curve in the direction sought with a large enough effect in the repeat runs; an effect the other way counts as inactive or inconclusive; note: nearly all actives have a fitted effect of over 55% in size; note: potency is the fitted concentration of half-maximal effect)
Summary of the method: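 Cytotoxicity was multiplexed with the Nrf2/ARE luciferase assay in the same wells. Stably transfected HaCaT keratinocytes were treated with test compounds for 23 h at 37 C. Cell viability was then measured by CellTiter-Fluor fluorescence.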

[2] = target: Gonadotropin-releasing hormone receptor (Homo sapiens) (UniProt P30968); experiment: Human gonadotropin-releasing hormone receptor (GnRHR) small molecule agonists, calcium flux assay in GnRHR-HEK293 cells (AID 1920063); note: nearly all actives have a fitted effect of over 35% in size; note: potency is the fitted concentration of half-maximal effect
Gonadotropin-releasing hormone receptor (Homo sapiens), sequence (P30968 whole entry, looked up): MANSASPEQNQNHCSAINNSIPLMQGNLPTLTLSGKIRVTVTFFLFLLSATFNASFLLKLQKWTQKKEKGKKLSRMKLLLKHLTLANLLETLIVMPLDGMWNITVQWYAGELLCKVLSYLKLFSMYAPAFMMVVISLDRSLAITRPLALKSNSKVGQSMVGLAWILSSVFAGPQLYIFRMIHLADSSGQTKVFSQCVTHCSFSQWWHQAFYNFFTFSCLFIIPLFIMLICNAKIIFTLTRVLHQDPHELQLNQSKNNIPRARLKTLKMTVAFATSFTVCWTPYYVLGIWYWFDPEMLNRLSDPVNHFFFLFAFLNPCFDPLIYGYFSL
Summary of the method: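 Agonist activity was measured as intracellular calcium flux in HEK293 cells engineered to stably express human GnRHR. After dye loading for 1 hour at 37 C, compounds in DMSO were added and fluorescence was followed for 3 minutes.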

[3] = target: KiSS-1 receptor (Homo sapiens) (UniProt Q969F8); experiment: Human kisspeptin (KISS1R) small molecule agonists, calcium flux assay in KISS1R-HEK293 cells (AID 1920064; active = well fitted curve in the direction sought with a large enough effect in the repeat runs; an effect the other way counts as inactive or inconclusive)
KiSS-1 receptor (Homo sapiens), sequence (Q969F8 whole entry, looked up): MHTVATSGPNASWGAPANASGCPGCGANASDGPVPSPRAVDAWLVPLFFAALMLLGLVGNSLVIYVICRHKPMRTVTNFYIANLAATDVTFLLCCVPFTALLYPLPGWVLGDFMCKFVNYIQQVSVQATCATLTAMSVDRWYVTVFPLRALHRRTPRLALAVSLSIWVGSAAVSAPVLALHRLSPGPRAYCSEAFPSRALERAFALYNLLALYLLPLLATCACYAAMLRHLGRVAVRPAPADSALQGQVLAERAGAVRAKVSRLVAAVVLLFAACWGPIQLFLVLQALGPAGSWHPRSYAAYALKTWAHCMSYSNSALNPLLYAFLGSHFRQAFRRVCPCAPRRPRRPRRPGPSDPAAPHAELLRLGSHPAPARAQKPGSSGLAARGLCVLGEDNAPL
Summary of the method: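 Agonist activity is monitored as intracellular calcium rise in engineered HEK293 cells carrying human KISS1R. Cells are dye-loaded for 1 h at 37 C before compound addition, and fluorescence is recorded for 3 min.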

[4] = G protein-coupled receptor (GPCR) small molecule agonists, calcium flux assay: HEK293 wild type cell line counter screen (AID 1920065)
Summary of the method: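 Seed cells, incubate 18 h (37 C, 5% CO2); add calcium dye, 1 h at 37 C; pin-transfer compounds, ATP control or DMSO; read fluorescence 480/540 nm each second for 3 min.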

[5] = p53 small molecule agonists, cell-based qHTS assay with rat liver microsomes: qHTS cell viability counter screen (AID 1963580); note: nearly all actives have a fitted effect of over 45% in size; note: potency is the fitted concentration of half-maximal effect
Summary of the method: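 After the beta-lactamase ratio was read, CellTiter-Glo was added to the same wells and luminescence measured at 30 min; cells had been treated 16 h at 37 C with compounds, rat liver microsomes and NADPH (0.5 mg/mL final each).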

[6] = p53 small molecule agonists, cell-based qHTS assay: qHTS cell viability counter screen (AID 1963581); note: nearly all actives have a fitted effect of over 45% in size; note: potency is the fitted concentration of half-maximal effect
Summary of the method: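 Viability was counter-screened in parallel with the p53 agonist reporter by measuring intracellular ATP luminescence in the same HCT-116 p53RE-bla wells after 16 h compound treatment at 37 C.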

[7] = target: 5-hydroxytryptamine receptor 2A (Homo sapiens) (UniProt P28223); experiment: 5-hydroxytryptamine receptor 2A (HTR2A) small molecule antagonists, cell-based qHTS assay (AID 1963586); note: nearly all actives have a fitted effect of over 45% in size
5-hydroxytryptamine receptor 2A (Homo sapiens), sequence (P28223 whole entry, looked up): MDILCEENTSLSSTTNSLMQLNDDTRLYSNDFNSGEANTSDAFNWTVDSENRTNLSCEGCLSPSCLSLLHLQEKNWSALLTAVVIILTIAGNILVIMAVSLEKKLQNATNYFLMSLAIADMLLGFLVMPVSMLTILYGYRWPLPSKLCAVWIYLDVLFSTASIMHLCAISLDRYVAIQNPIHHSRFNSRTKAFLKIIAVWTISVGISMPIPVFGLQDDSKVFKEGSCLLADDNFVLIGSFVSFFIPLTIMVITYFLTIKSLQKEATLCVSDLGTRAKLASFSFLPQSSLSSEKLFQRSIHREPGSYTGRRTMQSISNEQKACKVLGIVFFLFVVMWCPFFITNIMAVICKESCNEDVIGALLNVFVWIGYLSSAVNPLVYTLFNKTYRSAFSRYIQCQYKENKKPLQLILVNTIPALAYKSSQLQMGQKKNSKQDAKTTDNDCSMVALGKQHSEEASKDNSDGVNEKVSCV
Summary of the method: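 CHO cells stably expressing human HTR2A were plated for 18 h at 37 C, then loaded with calcium dye for 1 h. Compounds were preincubated 5 min at room temperature before DOI (4 nM solution) was added. Kinetic fluorescence was read for 3 min.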

[8] = target: 5-hydroxytryptamine receptor 2A (Homo sapiens) (UniProt P28223); experiment: 5-hydroxytryptamine receptor 2A (HTR2A) small molecule agonists, cell-based qHTS assay (AID 1963587); note: nearly all actives have a fitted effect of over 30% in size
Summary of the method: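 CHO cells stably expressing human HTR2A, plated 18 h, loaded with calcium dye 1 h at 37 C. Agonist mode: compounds added and intracellular calcium fluorescence recorded kinetically for 2 min at 1 sec intervals.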

[9] = target: Muscarinic acetylcholine receptor M1 (Homo sapiens) (UniProt P11229); experiment: Cholinergic receptor muscarinic 1 (CHRM1) small molecule antagonists, cell-based qHTS assay (AID 1963588); note: nearly all actives have a fitted effect of over 40% in size; note: potency is the fitted concentration of half-maximal effect
Muscarinic acetylcholine receptor M1 (Homo sapiens), sequence (P11229 whole entry, looked up): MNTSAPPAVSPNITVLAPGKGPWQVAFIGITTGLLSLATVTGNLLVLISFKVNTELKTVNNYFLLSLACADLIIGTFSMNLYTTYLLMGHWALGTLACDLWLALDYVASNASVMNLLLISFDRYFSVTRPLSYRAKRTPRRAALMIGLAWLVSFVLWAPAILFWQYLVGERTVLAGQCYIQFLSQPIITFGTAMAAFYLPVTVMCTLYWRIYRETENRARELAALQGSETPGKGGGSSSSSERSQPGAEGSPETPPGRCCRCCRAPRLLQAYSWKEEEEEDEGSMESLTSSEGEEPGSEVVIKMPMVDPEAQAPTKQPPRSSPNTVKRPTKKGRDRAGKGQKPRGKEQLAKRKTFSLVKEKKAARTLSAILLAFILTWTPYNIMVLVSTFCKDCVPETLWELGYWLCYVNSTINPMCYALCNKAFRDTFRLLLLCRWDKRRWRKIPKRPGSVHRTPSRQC
Summary of the method: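 Compounds were tested at 15 concentrations in three independent runs. Dye-loaded CHRM1-CHO cells were exposed 5 min at room temperature before stimulation by acetylcholine added at 50nM. Intracellular calcium was read kinetically on FDSS for 3 min.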

[10] = target: Muscarinic acetylcholine receptor M1 (Homo sapiens) (UniProt P11229); experiment: Cholinergic receptor muscarinic 1 (CHRM1) small molecule agonists, cell-based qHTS assay (AID 1963589); note: nearly all actives have a fitted effect of over 35% in size
Summary of the method: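 Cells were plated and incubated 18 h at 37 C/5% CO2, loaded with calcium dye for 1 h at 37 C, then treated with compounds in DMSO. Fluorescence was recorded kinetically at 1 sec intervals.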

[11] = cAMP Responsive Elements (CRE) small molecule agonists, cell-based qHTS assay (AID 1963590)
Summary of the method: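 Cells carrying a CRE-driven beta-lactamase reporter (HEK 293T) are seeded, incubated overnight (18 h), and treated with test compounds for 3 h at 37 C; reporter activity is then detected with a FRET substrate after 2 h at room temperature.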

[12] = cAMP Responsive Elements (CRE) small molecule antagonists, cell-based qHTS assay (AID 1963591; active = well fitted inhibition curve with a large enough effect in the signal ratio in the repeat runs, not every such curve was filed as active; the % refers to the signal ratio)
Summary of the method: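 Cells (CRE-bla HEK 293T, DMEM with 10% dialyzed FBS and 25 mM HEPES) are seeded and incubated 18 h. Compounds are added with NKH477 agonist at 0.25 uM final for 3 h, then FRET substrate for 2 h.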

[13] = target: Beta-2 adrenergic receptor (Homo sapiens) (UniProt P07550); experiment: Adrenergic beta2 receptor (ADRB2) small molecule antagonists, cell-based qHTS assay (AID 1963592); note: series mostly up to about 92 µM; nearly all actives have a fitted effect of over 50% in size
Beta-2 adrenergic receptor (Homo sapiens), sequence (P07550 whole entry, looked up): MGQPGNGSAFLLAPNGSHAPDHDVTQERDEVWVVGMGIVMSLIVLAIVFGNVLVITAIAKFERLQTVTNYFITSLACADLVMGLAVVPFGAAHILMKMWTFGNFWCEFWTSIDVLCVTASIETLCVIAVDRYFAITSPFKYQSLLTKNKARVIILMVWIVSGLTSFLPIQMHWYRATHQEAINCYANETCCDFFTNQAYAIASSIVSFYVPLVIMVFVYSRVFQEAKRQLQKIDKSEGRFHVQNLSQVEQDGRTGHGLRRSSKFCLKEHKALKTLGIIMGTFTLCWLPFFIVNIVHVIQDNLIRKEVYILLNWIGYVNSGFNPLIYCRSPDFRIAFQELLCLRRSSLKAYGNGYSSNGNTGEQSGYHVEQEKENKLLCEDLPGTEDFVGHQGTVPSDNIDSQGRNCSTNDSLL
Summary of the method: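 Assay format: CHO-ADRB2 cells, 18-20hr seeding at 37C/5% CO2, then compound plus 1nM isoproterenol agonist mix for 0.5hr RT. Homogeneous time-resolved fluorescence cAMP detection after 1hr, expressed as 665/615 nm ratio.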

[14] = target: D(2) dopamine receptor (Homo sapiens) (UniProt P14416); experiment: Dopamine D2 receptor (DRD2) small molecule agonists, cell-based qHTS assay (AID 1963594); note: nearly all actives have a fitted effect of over 35% in size
D(2) dopamine receptor (Homo sapiens), sequence (P14416 whole entry, looked up): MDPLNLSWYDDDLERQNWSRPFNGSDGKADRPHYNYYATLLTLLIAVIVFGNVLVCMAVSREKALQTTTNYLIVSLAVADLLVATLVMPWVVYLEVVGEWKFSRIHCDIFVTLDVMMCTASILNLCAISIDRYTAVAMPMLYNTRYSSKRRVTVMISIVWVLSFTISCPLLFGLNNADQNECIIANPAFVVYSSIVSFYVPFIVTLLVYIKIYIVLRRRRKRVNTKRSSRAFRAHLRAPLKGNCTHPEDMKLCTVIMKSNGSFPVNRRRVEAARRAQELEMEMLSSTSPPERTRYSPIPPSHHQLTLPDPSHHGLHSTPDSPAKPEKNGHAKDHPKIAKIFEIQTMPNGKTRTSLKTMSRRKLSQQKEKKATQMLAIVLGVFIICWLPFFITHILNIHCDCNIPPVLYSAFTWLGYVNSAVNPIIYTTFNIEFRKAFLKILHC
Summary of the method: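 HEK293 cells stably expressing human DRD2, pre-treated with PDE inhibitor Ro20-1724 (0.1 mM final) and compound 10 min at room temperature, then stimulated with NKH477 (200nM […]) for 30 min. cAMP read by HTRF (665/620 nm).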

[15] = p53 small molecule agonists, cell-based qHTS assay with human liver microsomes: qHTS cell viability counter screen (AID 1963579); note: nearly all actives have a fitted effect of over 45% in size; note: potency is the fitted concentration of half-maximal effect
Summary of the method: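 Luminescent CellTiter-Glo read-out, 30 min at room temperature, gauged cytotoxicity in p53RE-bla cells exposed 16 h at 37 C to DMSO-dissolved compounds with metabolic activation by human liver microsomes and NADPH, each 0.5 mg/mL final.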

[16] = target: D(2) dopamine receptor (Homo sapiens) (UniProt P14416); experiment: Dopamine D2 receptor (DRD2) small molecule antagonists, cell-based qHTS assay (AID 1963595; active = well fitted inhibition curve with a large enough effect in the signal ratio in the repeat runs, with a control signal flat; the % refers to the signal ratio)
Summary of the method: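 HEK293 cells stably expressing DRD2 were preincubated with 0.1 mM Ro20-1724, then with compound for 10 min at room temperature. Cells were stimulated with 200 nM NKH477 plus 12 nM quinpirole for 30 min, and cAMP was read by HTRF.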

[17] = p53 small molecule agonists, cell-based qHTS assay (AID 1963582; active = well fitted activation curve with a large enough effect in the signal ratio in the repeat runs, not every such curve was filed as active; the % refers to the signal ratio)
Summary of the method: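 Cells carrying a p53-responsive bla reporter are treated with test compounds for 16 h at 37 C; beta-lactamase activity is then detected with LiveBLAzer B/G FRET substrate after 2 h at room temperature.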

[18] = target: Beta-2 adrenergic receptor (Homo sapiens) (UniProt P07550); experiment: Adrenergic beta2 receptor (ADRB2) small molecule agonists, cell-based qHTS assay (AID 1963593);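 note: CHO cells stably overexpressing human ADRB2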
Summary of the method: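 CHO cells stably over-expressing ADRB2 were plated overnight at 37C, then dosed with compounds plus a stimulation mix containing 100uM IBMX and 25uM Ro-20-1724 for 0.5hr at room temperature. cAMP was measured by HTRF competition, 1hr.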

For `Nc1cc(Cl)cc(S(=O)(=O)O)c1O`, the Potency [1] was “inactive”, the Potency [2] was “inactive” and the Potency [3] was “inactive”. For the same compound, the Potency [4] was “inactive”, the Potency [5] was “inactive” and the Potency [6] was “inactive”. For the same compound, the Potency [7] was “inactive”, the Potency [8] was “inactive” and the Potency [9] was “inactive”. For the same compound, the Potency [10] was “inactive”, the Potency [11] was “inactive” and the Potency [12] was “inactive”. For the same compound, the Potency [13] was “inactive” and the Potency [14] was “inactive”.
In the case of `O=CNc1ccccc1`, the Potency [1] was “inactive”, the Potency [2] was “inactive” and the Potency [3] was “inactive”. For the same compound, the Potency [4] was “inactive”, the Potency [15] was “inactive” and the Potency [5] was “inactive”. For the same compound, the Potency [6] was “inactive”, the Potency [7] was “inactive” and the Potency [8] was “inactive”. The Potency [11] was “inactive”, the Potency [12] was “inactive” and the Potency [13] was “inactive”. The Potency [14] was “inactive” and the Potency [16] was “inactive”.
With `CCNc1nc(NC(C)CC)nc(OC)n1` (stereo not drawn) the Potency [1] was “inactive”, the Potency [2] was “inactive” and the Potency [3] was “inactive”. The Potency [4] was “inactive”, the Potency [5] was “inactive” and the Potency [6] was “inactive”. For the same compound, the Potency [17] was “inactive”, the Potency [7] was “inactive” and the Potency [8] was “inactive”. The Potency [9] was “inactive”, the Potency [10] was “inactive” and the Potency [11] was “inactive”. For the same compound, the Potency [13] was “inactive”, the Potency [14] was “inactive” and the Potency [16] was “inactive”.
In the case of `Fc1ccc(C(c2ccc(F)cc2)N2CCNCC2)cc1`, the Potency [1] was “inactive”, the Potency [2] was “inactive” and the Potency [3] was “inactive”. The Potency [4] was “inactive”, the Potency [15] was “inactive” and the Potency [5] was “inactive”. The Potency [17] was “inactive”, the Potency [8] was “inactive” and the Potency [9] was 2.9 µM (active). For the same compound, the Potency [10] was “inactive”, the Potency [11] was “inactive” and the Potency [12] was “inactive”. The Potency [13] was “inactive”, the Potency [14] was “inactive” and the Potency [16] was “inactive”.
In the case of `CCCC(=O)O[C@]1(C(=O)COC(=O)CC)CC[C@H]2[C@@H]3CCC4=CC(=O)CC[C@]4(C)[C@H]3[C@@H](O)C[C@@]21C`, the activity change, negative = cytotoxicity [1] was -1.05% [at 19 µM], the activity change [2] was 1.71% [at 11.8 µM, active compounds read high] and the activation [3] was -0.661% [at 15.8 µM]. It also gave an activation [4] of -0.97% [at 11.8 µM], an activity change, negative = cytotoxicity [15] of 0.226% [at 13.5 µM] and an activity change, negative = cytotoxicity [5] of 1.95% [at 13.5 µM]. It also gave an activity change, negative = cytotoxicity [6] of -11% [at 13.5 µM], an activation [8] of 1.9% [at 15.9 µM] and an activity, negative = inhibition [9] of 0.329% [at 12.6 µM]. For the same compound, the activation [10] was 5.7% [at 15.8 µM], the activity change, negative = inhibition [12] was 0.328% [at 18.9 µM] and the activity change, negative = inhibition [13] was 0.289% [at 19 µM]. The activation [14] was 3.82% [at 19 µM] and the activity change, negative = inhibition [16] was -0.509% [at 18.9 µM].
For `CCCCCCCCCCCCCBr`, the Potency [1] was “inactive”, the Potency [2] was “inactive” and the Potency [3] was “inactive”. For the same compound, the Potency [4] was “inactive”, the Potency [15] was “inactive” and the Potency [5] was “inactive”. The Potency [7] was “inactive”, the Potency [8] was “inactive” and the Potency [9] was “inactive”. The Potency [11] was “inactive”, the Potency [12] was “inactive” and the Potency [13] was “inactive”. For the same compound, the Potency [18] was “inactive”, the Potency [14] was “inactive” and the Potency [16] was “inactive”.
With `Cc1ccc(N)cc1O` the Potency [1] was “inactive”, the Potency [2] was “inactive” and the Potency [3] was “inactive”. The Potency [4] was “inactive”, the Potency [15] was 40.8 µM (active) and the Potency [5] was “inactive”. For the same compound, the Potency [7] was “inactive”, the Potency [8] was “inactive” and the Potency [9] was “inactive”. The Potency [10] was “inactive”.
In the case of `O=C1c2c(O)ccc([N+](=O)[O-])c2C(=O)c2c([N+](=O)[O-])ccc(O)c21`, the Potency [1] was 15.2 µM (active), the Potency [2] was 17.2 µM (active) and the Potency [3] was “inactive”. For the same compound, the Potency [4] was “inactive”, the Potency [15] was 18 µM (active) and the Potency [5] was 20.2 µM (active). For the same compound, the Potency [6] was 5.71 µM (active), the Potency [8] was “inactive” and the Potency [9] was “inactive”. For the same compound, the Potency [10] was “inactive”.
For `NC(=O)N(O)[C@@H]1COc2cc(OCc3ccccc3)ccc21`, the Potency [1] was “inactive”, the Potency [2] was “inactive” and the Potency [3] was “inactive”. For the same compound, the Potency [4] was “inactive”, the Potency [15] was “inactive” and the Potency [7] was “inactive”. For the same compound, the Potency [8] was “inactive”, the Potency [9] was “inactive” and the Potency [10] was “inactive”. For the same compound, the Potency [13] was “inactive”, the Potency [18] was “inactive” and the Potency [16] was “inactive”.
For `C=C(C)[C@@H]1CC=C(C)C(=O)C1`, the Potency [1] was “inactive”, the Potency [2] was “inactive” and the Potency [3] was “inactive”. The Potency [4] was “inactive”, the Potency [15] was “inactive” and the Potency [5] was “inactive”. The Potency [6] was “inactive”, the Potency [8] was “inactive” and the Potency [9] was “inactive”. The Potency [10] was “inactive”, the Potency [11] was “inactive” and the Potency [13] was “inactive”. For the same compound, the Potency [14] was “inactive” and the Potency [16] was “inactive”.
